Screening data from PubChem.
HCV inhibitor = qHTS Assay for Inhibitors of Hepatitis C Virus (HCV); Huh7.5.1 HCVcc-Cre infection, luciferase reporter, 44 h; Potency, µM (series often up to 41.8 µM), inactives show at the highest dose activity change, negative = inhibition, usual class: inhibitors; hit rate 3.4% among 340,000; active = well fitted inhibition curve with a large enough effect; inconclusive = small, poorly fitted or top-dose-only effect, or another doubt; inactive = no such curve, though single readings can be large or run the other way; also: potency is read from the fitted curve at half-maximal effect
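Infectious HCVcc-Cre (~0.5 moi) was added to cells just after compound, with cells seeded 4 h earlier at 1,000 per well. Luciferase activity after 44 h culture reported infection; substrate was incubated 15 min at room temperature before reading.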
Vaccinia Venus = qHTS for Stage-Specific Inhibitors of Vaccinia Orthopoxvirus: Venus Reporter Primary qHTS; Vaccinia virus Venus reporter expression, fluorescence; Potency, µM (doses to about 36.5 µM), without a hit: at the highest dose activity change, negative = inhibition, usual class: inhibitors; hit rate 0.46% among 330,000; AID 720580, 2013; calls by dose curve; tested in A549 cells; also: potency is read from the fitted curve at half-maximal effect; nearly all actives have a fitted effect of over 30% in size
HCMV inh = qHTS Assay for inhibitors of the human cytomegalovirus (HCMV) | hit rate 4.5% among 410,000 | HFF cells, HCMV-luciferase reporter, 72 h; stronger effect = lower value | activity change, negative = inhibition, % at 57.5 µM; in the data active = activity change below about -60%; inconclusive = no clear call, values can overlap the other calls; inactive = above about -39%
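After 16 h attachment at 37C, HFF cells received test compound and HCMV-luciferase (1 PFU/cell); reporter luminescence read 72 h later, data normalized against buffer-only and known inhibitor Salinomycin.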
FMDV antiviral = High Throughput Screening for Foot and Mouth Disease Virus Antivirals; AID 1159524, 2015; hit rate 1.2% among 410,000; FMDV antiviral cell-based qHTS; Potency, µM (top dose mostly 57.9 µM), for the others: at the top dose activity change, negative = inhibition, hits mostly inhibitors; calls by dose curve; tested in HEK293T cells; also: read-out not given here; potency is read from the fitted curve at half-maximal effect; nearly all actives have a fitted effect of over 45% in size
Vaccinia mCherry = qHTS for Stage-Specific Inhibitors of Vaccinia Orthopoxvirus: mCherry Reporter Primary qHTS; Vaccinia virus mCherry reporter infection, fluorescence; Potency, µM (series often up to 36.5 µM), for inactives: top-dose activity change, negative = inhibition, usual class: inhibitors; hit rate 0.63% among 310,000; calls by dose curve; tested in A549 cells; also: potency is read from the fitted curve at half-maximal effect; nearly all actives have a fitted effect of over 35% in size
Starred values were filed as active, the others as inactive; i = inactive; ? = inconclusive; . = not tested or not shown; ! = not confirmed by another sample; [ ] = dose if it differs, or a comment. Shown are actives, neighbours in structure and some others; about 7.3% of the full set was active somewhere. % is scaled to controls: 0 for no effect and ±100 for the full control effect.

SMILES | HCV inhibitor | Vaccinia Venus | HCMV inh | FMDV antiviral | Vaccinia mCherry
Cc1cc(C(=O)COC(=O)c2ccc3c(c2)NC(=O)CS3)c(C)n1CC1CCCO1 (configuration not stated) | ? | -18.3% | -9.3 | 28.2µM* | -0.6%
Cc1ccc(NC(=O)N2CCCN(Cc3ccc(F)cc3)C2)cc1C | ? | -23.1% | 16.7 | -22.4% | .
COc1ccc2c3c(n(C)c2c1)[C@@H](CO)N(S(C)(=O)=O)CC31CCN(C(=O)C2CCCC2)CC1 | . | . | 5.6 | . | .
COc1ccc(-n2c(SCC(=O)Nc3ccc(C(N)=O)cc3)nc3c([nH]c4ccccc43)c2=O)cc1OC | 11.2µM* | . | 53.3 | -11.3% | .
CC(C)n1ncc2c(C(=O)NCCOc3ccccc3F)cc(C3CC3)nc21 | ? | -13.5% | ? | ? | -8.1%
CCCCCC(=O)Nc1ccc(C2C(=O)c3ccccc3C2=O)cc1 | 2.51µM* | . | 133.0 | 54.1% | .
O=C(NCc1nc2ccccc2[nH]1)C1=C[C@H](C2CCCCC2)C[C@H](OCc2ccc(CO)cc2)O1 | -28.4% | ? | -70.2* | -46.4% | -3.6%
CC(C)Oc1ccc(/C=N/NC(N)=S)cc1 | -3.4% | 1.58µM* | 35.6 | 21.9% | 1.12µM*
CCc1cccc(NC(=O)CC(c2ccc(OC)cc2)N2Cc3ccccc3C2=O)c1 (configuration not stated) | . | -12.1% | -24.6 | -10.1% | -14.1%
COc1ccc(CNC(=O)c2cc(-c3ccc(C)c(C)c3)n[nH]2)cc1 | . | -12.0% | 62.1 | 51.5% | -15.7%
CCOc1ccccc1Nc1nnc(-c2cc3cc(Cl)ccc3oc2=O)s1 | . | ? | 8.3 | -4.6% | ?
Cc1ccc(OCC(=O)Nc2cccnc2Cl)cc1C | -10.4% | -1.0% | -61.3* | 56.5% | -7.1%
O=C(Nc1ccc(OCc2cc(=O)n3ccccc3n2)cc1)c1ccccc1Cl | . | -2.8% | -28.1 | 4.3% | -0.9%
COc1ccc(/C=C/C(=O)c2ccc(NC(=O)c3cccs3)cc2)cc1OC | 10µM* | . | 146.9 | -16.2% | .
O=C(O)c1ccc2nc(-c3cc4cc(Cl)ccc4oc3=O)[nH]c2c1 | . | 0.2% | -1.8 | 31.5% | -6.6%
NC(=S)N/N=C1/CCSc2ccc3ccccc3c21 | ? | ? | ? | ? | 14.1µM*
Cc1sc2ncnc(N3CCN(S(=O)(=O)c4ccc(C(C)(C)C)cc4)CC3)c2c1C | 5.62µM* | . | -81.8* | ? | .
O=C(c1cc(-c2ccccc2)nc2ccccc12)N1CCCc2ccccc21 | 0.7% | -11.5% | -62.7* | -6.6% | -9.1%
CCn1cc(CN2CCC(C(=O)Nc3ccc(Oc4ccccc4F)cc3)CC2)c(C)n1 | 2.82µM* | -22.6% | -34.5 | ? | -30.0%
CCOc1ccccc1NC(=O)COC(=O)/C=C/c1ccc(OC)c(OC)c1 | ? | -15.9% | ? | 17.8µM* | -18.2%
CCOC(=O)CSc1nc2ccc(N3CCOCC3)cc2c(=O)n1Cc1ccc2c(c1)OCO2 | 3.98µM* | . | . | . | .
C/C(=N\NC(=O)Cc1ccc(Cl)cc1)c1ccc(F)cc1 | -13.4% | . | 0.1 | -15.7% | .
CCOc1ccc(CCNC(=O)c2cc3c(-c4ccccc4F)nn(C)c3s2)cc1OCC | . | ? | -65.2* | ? | ?
O=C(NCc1ccco1)C1=CN2CCN(Cc3ccccc3)C(=O)N=C2O1 | . | . | 0.0 | . | .
O=C(Nc1ccc(CN2CCCCC2)cc1)Nc1ccc(Br)cc1Cl | 15.8µM* | -26.2% | -61.7* | -10.5% | -2.9%
SMILES | HCV inhibitor | Vaccinia Venus | HCMV inh | FMDV antiviral | Vaccinia mCherry
Cc1c(NS(=O)(=O)c2ccc3c(c2)OCCO3)cccc1-c1nc2cccnc2s1 | 12.6µM* | -17.2% | -39.5 | ? | -17.2%
N#Cc1cc(C(=O)c2ccccc2OCC(=O)Nc2ccccc2Cl)cn(C2CCCCC2)c1=O | ? | -12.0% | -25.2 | 0.0% | i
CCCCNC(=S)Nc1cccc2cnccc12 | 10µM* | 1.0% | -29.6 | -4.4% | -14.5%
COC(=O)c1cc2oc3ccccc3c2n1Cc1c(C)cc(C)cc1C | . | -12.6% | 25.0 | -18.1% | -14.0%
CCOC(=O)C1=CN(CC)S(=O)(=O)NC1c1ccc2ccccc2c1 (configuration not stated) | -26.8% | -6.9% | -5.8 | -24.0% | -19.6%
CN1C(=O)/C(=C/C=C/c2ccco2)C(=O)NC1=S | 6.5% | 58.4% | 0.0 | ? | 16.7%
Cc1cc(C(=O)NCCCN2CCOCC2)n(-c2ccccc2)n1 | 7.2% | -5.5% | ? | -18.0% | i
COC(=O)C1=C(C)N(Cc2ccc(C(F)(F)F)cc2)C(=NCc2ccccc2)NC1c1cccc(Cl)c1 (configuration not stated) | . | . | -100.5* | . | .
O=C(Nc1cccc2ccccc12)c1ccc([N+](=O)[O-])s1 | ? | ? | -98.0* | -15.7% | ?
COC(=O)C1=C(C(=O)OC)[C@@H]2N(Cc3ccccc3)c3ccccc3[C@@]23C[C@@H](C(=O)OC)N(C(=O)C2CCC2)C3=N1 | 15.7% | -14.1% | . | -2.3% | -10.9%
O=C(Nc1cccnc1)c1ccc([N+](=O)[O-])s1 | ? | . | -84.4* | -12.0% | .
CC(C)N(C(=O)[C@H]1C[C@H](CC(=O)NCC23CC4CC(CC(C4)C2)C3)C(=O)N2CCc3c([nH]c4cc(CCC(=O)N(C)C)ccc34)[C@]12C)C(C)C | 20.6% | -26.9% | -8.6 | ? | -15.1%
CCOC(=O)c1cccc(NC(=O)c2cc(-c3ccc(Cl)s3)nc3ccccc23)c1 | . | -7.7% | 4.0 | -20.0% | -14.6%
CC(Sc1nc2ccccc2c(=O)n1C)C(=O)N(C)C1CCCCC1 (configuration not stated) | ? | -23.7% | -78.7* | ? | -9.9%
Cc1ccc(S(=O)(=O)N2CCN(c3nc(-c4cccs4)nc4c3ncn4COC(=O)C(C)(C)C)CC2)cc1 | . | -9.5% | . | . | i
COc1cc(SC)ccc1C(=O)Nc1ccon1 | ? | . | -107.5* | 52.7% | .
COCc1cc(C)nc(SCC(=O)Nc2ccc3c(c2)OCO3)c1C#N | 11.2µM* | -25.1% | -3.0 | -2.4% | -3.6%
Cn1c(=O)n(C)c2cc(NS(=O)(=O)c3ccc(C(C)(C)C)cc3)ccc21 | ? | -13.5% | -32.4 | -8.1% | -1.1%
FC(F)(F)c1ccc(C2[C@H]3CN(Cc4ccc(-c5ccccc5)cc4)[C@H](c4ccccc4)C34CC2(c2ccccc2)C4)cc1 (some centres not stated) | -1.6%[8.37 µM] | 10.9% | 17.3 | -6.1% | -8.4%
Cc1ccc(CNC(=O)CCCn2nc(C)c3c(C)n(-c4ccccc4)nc3c2=O)cc1 | ? | -9.9% | ? | 7.08µM*! | -25.2%
COc1ccccc1-c1cn(S(=O)(=O)c2ccc(F)cc2)nc1N | 10µM* | ? | ? | ? | .
Cc1ccc(NC(=O)CSc2nc3ccccc3c(=O)n2CCCN2CCCCC2)cc1C | 14.1µM* | . | 7.1 | -19.2% | .
COc1ccc(/C=C/C(=O)Nc2ccc(-c3nnc4n3CCCCC4)cc2)c(OC)c1 | ? | -26.8% | -74.1* | -28.6% | 13.0%
O=C(c1ccc2c(=O)n(-c3ccccc3)c(=O)[nH]c2c1)N1CCCCC1 | -21.9% | -12.7% | -66.0* | . | i
CCOc1ccc(S(=O)(=O)N2CCCCC2)cc1NC(=O)CN1C(=O)NC(C)(c2ccc(C)cc2)C1=O (configuration not stated) | 10µM* | ? | . | 0.3% | ?
CC(=NNc1cc(C)c2cc(C)ccc2n1)c1ccccn1 | . | . | -99.8* | . | .
